In the library only some 4.6% were active in any assay of this set; here they are far more common.
D1 antag = human D1 dopamine receptor antagonism | P21728 | HEK293 TREx D1 cells, calcium flux, dopamine EC80; active compounds read low | activity change, negative = inhibition, % at 10 µM | 360,000 compounds, 3.2% hits | AID 504652; in the data active = activity change below about -30%
Target sequence (P21728 whole entry, looked up): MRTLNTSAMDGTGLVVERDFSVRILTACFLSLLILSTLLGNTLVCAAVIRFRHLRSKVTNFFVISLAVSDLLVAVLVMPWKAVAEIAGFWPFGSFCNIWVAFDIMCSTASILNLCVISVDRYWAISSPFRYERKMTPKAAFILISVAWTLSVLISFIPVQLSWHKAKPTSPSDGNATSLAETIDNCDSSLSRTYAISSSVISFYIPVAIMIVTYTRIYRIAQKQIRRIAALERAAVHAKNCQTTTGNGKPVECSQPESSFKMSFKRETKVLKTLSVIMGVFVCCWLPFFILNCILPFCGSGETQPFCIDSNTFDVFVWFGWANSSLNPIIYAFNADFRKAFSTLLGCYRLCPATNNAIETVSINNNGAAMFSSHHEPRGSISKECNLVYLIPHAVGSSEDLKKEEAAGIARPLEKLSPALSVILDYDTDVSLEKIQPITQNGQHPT
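After overnight tetracycline induction at 30 C, force-coupled D1 HEK293 cells took up a no-wash calcium dye at room temperature. Compounds were added and monitored 180 s, and the response to EC80 dopamine was then recorded.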
D1 ag = agonists of human D1 dopamine receptor | HEK293 T-REx D1 cells, calcium flux, agonist mode | activation, % at 2 µM | 360,000 compounds, 1% hits
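Inducible HEK293 T-REx D1 cells, force-coupled to calcium signalling, were plated at 4000 cells/well with tetracycline and held overnight at 30 C. After no-wash calcium dye loading, compound-evoked calcium rise over 180 s flagged agonists.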
TRHR agonist = agonists of human TRH receptor. 360,000 compounds, 0.18% hits. TRHR cells, calcium flux fluo-8, FDSS agonist mode. activation, % at 2 µM
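Agonist-mode FDSS calcium read (Ex 480/Em 530, 1 s cycles) in 1536-well TRHR cells with fluo-8 dye, after 10-cycle baseline and 23 nL compound addition; TRH at EC20 (10 nM final) added afterwards for the enhancer phase.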
TRHR enhancer = allosteric enhancers of human TRH receptor | TRHR cells, fluo-8 calcium fluorescence, EC20 TRH enhancement | enhancement, % at 2 µM | 360,000 compounds, 0.66% hits; in the data active = enhancement above about 30%
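Enhancer read-out: after compound pinning and an initial kinetic agonist-mode read, an EC20 of TRH (10 nM final) was injected and fluo-8 calcium signal (Ex 480/Em 530) followed at 1 s/cycle for 100 cycles in TRHR-expressing cells.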
D1 PAM = potentiators of human D1 dopamine receptor. HEK293 TREx D1 cells, calcium flux, dopamine EC20 potentiation. potentiation, % at 10 µM. 360,000 compounds, 0.036% hits. AID 504651; in the data active = potentiation above about 30%
A number is an active result; – = inactive; · = no result given. Cut-off read from the data, not from the text of the source, unless noted: active = activation above about 30%; inactive = the rest.

SMILES | D1 antag | D1 ag | TRHR agonist | TRHR enhancer | D1 PAM
Cc1cc2c(s1)Nc1ccccc1N=C2N1CCN(C)CC1 | -89.1 | · | – | – | ·
COc1ccc(CCNC(=O)CCCCn2c(=O)c3ccccc3n(Cc3ccc(Cl)cc3)c2=O)cc1OC | -52.7 | – | – | – | –
Cc1ccc(S(=O)(=O)c2cn(CC(=O)Nc3ccccc3)c3cc4c(cc3c2=O)OCO4)cc1 | – | – | – | – | –
CCCCOc1cccc(C2C(C(=O)c3ccc(C)o3)=C(O)C(=O)N2c2nnc(C)s2)c1 (stereo unspecified) | – | – | – | – | –
CC(=O)c1c(C)oc2ccc(N(C(=O)Oc3ccccc3)S(=O)(=O)c3ccc(C(C)(C)C)cc3)cc12 | – | – | – | – | –
O=C(Nc1ccc(Cc2ccncc2)cc1)c1ccc(S(=O)(=O)N2CCOCC2)cc1 | -41 | – | – | – | –
COc1cccc(CC(=O)OCC(=O)NC(Cc2ccccc2)C(C)=O)c1 (stereo unspecified) | – | – | – | – | –
COC(=O)c1c(C)sc(-c2c(-c3ccc(F)cc3)[nH]c3[nH]c(=O)[nH]c(=O)c23)c1O | – | 131 | 56 | – | –
S=C(NCc1ccco1)Nc1ccc(Cl)cc1 | -31 | – | – | – | –
COc1cc2[nH]c(=O)n(CCC(=O)N3CC=C(c4ccccc4)CC3)c(=O)c2cc1OC | – | – | – | – | –
Cc1ccc(S(=O)(=O)NCCN2CCN(S(=O)(=O)c3ccccc3Cl)CC2)cc1 | -53.1 | – | – | – | –
CC(=O)Nc1ccc(SC[C@H](Cc2ccccc2)N2CC[C@@H](O)CCC2=O)cc1 | – | – | – | – | –
Cc1ccc(OCc2cc(C(=O)N(C)CC3CCOCC3)no2)cc1C | – | 56 | – | – | –
COc1ccc(C(CNC(=O)c2ccc(OC)c(S(=O)(=O)N3CCCC3)c2)N2CCCC2)cc1 (stereo unspecified) | – | – | – | – | –
CCOc1cc2c(cc1/C=C/c1noc(C)c1[N+](=O)[O-])OC(C)C2 (stereo unspecified) | – | 74 | 97 | – | –
N#CCCn1c(SCC(=O)N2CCN(S(=O)(=O)c3ccccc3)CC2)nc2ccccc21 | – | – | – | – | –
CN(C)C(=O)c1ccc(NC(=O)c2cccc(S(=O)(=O)N3CCCc4ccccc43)c2)cc1 | -31 | – | – | – | –
Cc1ccc(NC(=O)c2sc(-n3nc(C)c(Cc4ccc5c(c4)OCO5)c3C)nc2C)cc1C | – | – | – | – | –
CC1CCc2sc(C(=O)NCC(C)(C)N3CCOCC3)cc2C1 (stereo unspecified) | -68 | – | – | – | –
Cc1ccc(N=C2NC(=O)/C(=C/C=C/c3ccco3)S2)cc1 | – | – | – | – | –
CC1CCc2[nH]nc(C(=O)O)c2C1 (stereo unspecified) | -47.1 | – | – | – | –
O=C1NC(=S)S/C1=C/c1ccc(N2CCOCC2)o1 | – | – | – | – | –
COc1cc(/C=C2\SC(=O)NC2=O)ccc1Oc1cnccn1 | -40.8 | – | – | – | –
CC(C)(Oc1ccc(Cl)cc1)C(=O)NCCCn1ccnc1 | – | – | – | – | –
CC(=O)Nc1ccc(C)cc1-c1nc2ccccc2n(CC(=O)c2ccc(C)c(C)c2)c1=O | – | – | – | – | –
SMILES | D1 antag | D1 ag | TRHR agonist | TRHR enhancer | D1 PAM
Oc1ccccc1OCc1nc2ccccc2s1 | -31 | – | – | – | –
O=C(CSc1ccc(-c2cccnc2)nn1)Nc1ccc(Br)cc1 | – | – | – | – | –
CC(/C=N/Nc1nc2ccccc2[nH]1)=C\c1ccccc1 | -42 | – | – | – | –
C/C(=N/O)c1ccccn1 | – | – | – | – | –
CCOC(=O)/C(=C/C=C1\Sc2ccccc2N1CC)C(C)=O | – | 218.8 | 80.1 | – | –
Cc1ccc(C)c(NC(=O)CSc2nnc(CCCCCNC(=O)OC(C)(C)C)o2)c1 | – | 35.7 | – | – | –
CCOC(=O)c1cc(C)n(CC2CCC(C(=O)Nc3ccc(Cl)cc3)CC2)c1C (stereo unspecified) | -33.8 | – | – | – | –
COc1ccc(Cl)cc1NC(=O)CN(C(=O)c1ccco1)C1CCCCC1 | – | – | – | – | –
O=C(OCC(=O)N1CCCC1)c1cncc(Br)c1 | – | – | – | – | –
COC(=O)c1ccccc1NC(=O)CSc1ncccn1 | – | – | – | – | –
COc1ccc(N2CCOCC2)c(NC(=O)c2ccc3c(c2)OCO3)c1 | – | – | – | 38 | –
Cc1cccc(C(=O)NC(=S)NNC(=O)c2ccccc2Cl)c1 | -34.9 | 301.1 | 35.2 | – | –
CCN(CC)S(=O)(=O)c1ccc(NC(=S)NC(=O)CC(C)C)cc1 | -33 | – | – | – | –
CC(OC(=O)Cc1n[nH]c(=O)c2ccccc12)C(=O)Nc1cccc([N+](=O)[O-])c1 (stereo unspecified) | – | – | – | – | –
Cc1cc(OC(=O)c2c(Cl)cc(Cl)cc2Cl)nc(C)n1 | – | – | – | – | –
O=C(/C=C/c1cn(CC(O)CN2CCCCC2)c2ccccc12)c1ccccc1 (stereo unspecified) | -49.9 | 31.4 | – | – | –
COc1ccc(CCN(C)C(=O)CSc2nc3ncc(Cl)cc3[nH]2)cc1OC | -67 | – | – | – | –
Cc1ccc(CNC(=O)CCc2cn(Cc3ccc(C)cc3)c3ccccc23)cc1 | – | – | – | – | –
Cc1ccnc(NS(=O)(=O)c2cc(-c3cc(C)no3)ccc2C)c1 | – | – | – | – | –
Cc1ccc(CNC(=O)c2ccc(Cn3c(=O)c4ccccc4n(CC(=O)Nc4ccc(C)cc4)c3=O)cc2)cc1 | – | 33 | – | – | –
Cc1ccc(NC(=S)N2CC(C)OC(C)C2)cc1C (stereo unspecified) | – | – | – | – | –
O=C(c1ccc2nc[nH]c2c1)N1CCN(S(=O)(=O)c2cccc(F)c2)CC1 | – | – | – | – | –
N#Cc1c(C(F)(F)F)cc(-c2ccc(Cl)c(Cl)c2)nc1SCCN1CCOCC1 | – | – | – | – | –
COc1ccc(CCNC(=O)CCc2c(C)nc3c(-c4ccc(F)cc4)c(C)nn3c2C)cc1OC | – | – | – | – | –
CCOC(=O)CSC1=C(C#N)C(c2ccco2)C(C(=O)Nc2cccc(C(F)(F)F)c2)=C(C)N1 (stereo unspecified) | – | – | – | – | –
COC(=O)c1ccc(C(=S)NCC2(N(C)C)CCCCC2)cc1 | -30.1 | 77.0 | – | – | –
O=C(CSc1ncnc2sccc12)Nc1ccccc1 | -61 | – | – | – | –
CC1CCCCC1NC(=O)c1nn(C)c(=O)c2ccccc12 (stereo unspecified) | -32 | – | – | – | –

From PubChem
